NCF1 inh – inhibitors of human p47phox binding. P14598. p47phox/p22phox peptide binding, fluorescence polarization, 2 h. inhibition, % at 24.7 µM. 220,000 compounds, 0.53% hits. AID 1274;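 active means inhibition above about 30%, limit read from the data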
Target sequence (P14598 whole entry, looked up): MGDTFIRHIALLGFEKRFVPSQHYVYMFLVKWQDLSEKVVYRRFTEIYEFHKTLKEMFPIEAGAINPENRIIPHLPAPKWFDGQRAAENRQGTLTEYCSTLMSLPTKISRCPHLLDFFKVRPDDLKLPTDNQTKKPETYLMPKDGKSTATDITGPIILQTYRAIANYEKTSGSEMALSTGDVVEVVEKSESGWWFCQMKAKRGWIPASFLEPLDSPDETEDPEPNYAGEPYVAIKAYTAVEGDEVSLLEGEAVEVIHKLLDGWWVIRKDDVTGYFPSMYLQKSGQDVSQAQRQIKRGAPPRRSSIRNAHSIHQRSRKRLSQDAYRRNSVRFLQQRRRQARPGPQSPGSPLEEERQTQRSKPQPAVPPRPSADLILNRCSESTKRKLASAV
PG9 binder – PG9 antibody binding by small molecule; TR-FRET gp120-PG9 antibody binding; inhibition, % at 6.7 µM; 360,000 compounds, 0.43% hits; AID 624416; in the data active means inhibition above about 8.5%
aDG glyco act – increases alpha dystroglycan glycosylation; activation, % at 10 µM; Pro5-aDG cells, alpha-DG glycosylation AlphaScreen (IIH6); 0% Pro5, 100% B10-LARGE cell signal; 360,000 compounds, 0.22% hits; AID 624168;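 active means activation of at least 8% versus controls, or a plate z-score of at least 8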;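 further: Pro5 are CHO cells carrying HIG-tagged alpha-DG that lacks glycosylation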
Rev-erbA mod – modulators of human Rev-erb alpha DNA binding | P20393 | Rev-erbα–FITC-DNA binding, fluorescence polarization, 90 min | 370,000 compounds, 0.79% hits | activity, % at 10 µM;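 active means activity above about 14%, limit read from the data; passing the limit was not always enough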
ZTA DNA inh – ZTA (EBV) inhibition in EBNA-1 counter-screen; AID 2234; ZTA-DNA binding, fluorescence polarization; P03206; inhibition, % at 11 µM; 320,000 compounds, 0.15% hits; in the data active means inhibition above about 33%
Target sequence (P03206 whole entry, looked up): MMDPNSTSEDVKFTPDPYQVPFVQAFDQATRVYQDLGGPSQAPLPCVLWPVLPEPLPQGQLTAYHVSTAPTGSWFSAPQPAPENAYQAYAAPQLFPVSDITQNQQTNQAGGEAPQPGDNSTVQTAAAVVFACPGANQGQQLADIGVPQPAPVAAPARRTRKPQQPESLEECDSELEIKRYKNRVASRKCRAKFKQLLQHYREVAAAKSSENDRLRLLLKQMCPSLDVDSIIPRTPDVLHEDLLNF
EBNA-1 inh – blocks EBNA-1 binding to DNA | EBNA-1 DNA binding, fluorescence polarization | inhibition, % at 14.8 µM | 300,000 compounds, 0.34% hits; in the data active means inhibition above about 28%
EBNA-1 inh conf – EBNA-1 (EBV) inhibition, confirmation; shares compounds with EBNA-1 inh; Recombinant EBNA-1 DBD, Cy5-DNA fluorescence polarization; inhibition, % at 14.8 µM; 830 compounds, 35% hits; AID 2292;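 active means mean inhibition across replicates above a set limit taken from the earlier primary screen, cut at about 28% in these data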
ZTA counter trip – ZTA (EBV) inhibition, triplicate counter-screen. shares compounds with EBNA-1 inh. Zta-ZRE DNA binding, Cy5 fluorescence polarization. inhibition, % at 11.1 µM. 830 tested, under 10 active. AID 2328;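 active means mean inhibition over triplicates above a set limit taken from the primary EBNA-1 screen, cut at about 37% in these data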;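 further: purified full length Zta protein with Cy5 labeled ZRE DNA probe; inhibitors lower polarization by freeing the labeled DNA probe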
Of the large screens only hits and unclear results are named; the others gave an inactive call (follow-up assays come after a bar, where shown). Shown are actives, neighbours in structure and some others; about 1.9% of the full set was active somewhere.

Cc1cccc(-c2cccc3c4c([nH]c23)[C@@H]2C[C@H](N(C)C(=O)NC3CCCCC3)[C@H]([C@H](C)O)C(=O)N2CC4)c1	none (no result: NCF1 inh, PG9 binder, aDG glyco act, ZTA DNA inh, EBNA-1 inh)
C[C@H]1[C@@H](NCc2ccccc2)CC[C@@]23CCCN2C(=O)CCC[C@@H]13	none (no result: NCF1 inh, PG9 binder, aDG glyco act, ZTA DNA inh, EBNA-1 inh)
Cc1ccc(N2CC(C(=O)Nc3nnc(SCC(=O)Nc4cc(C)on4)s3)CC2=O)cc1 (stereo not given)	EBNA-1 inh 34 | EBNA-1 inh conf inactive | ZTA counter trip inactive
COc1ccc(Nc2nnc(SCC(=O)c3cc4ccccc4o3)s2)cc1	EBNA-1 inh 44 | EBNA-1 inh conf 37 | ZTA counter trip inactive
Cc1ccc(NC(=O)CSc2ccc(-c3ccccn3)nn2)cc1F	EBNA-1 inh 36 (no result: NCF1 inh) | EBNA-1 inh conf 53 | ZTA counter trip inactive
COc1ccccc1Nc1nnc(SCC(=O)Nc2cc(C)on2)s1	EBNA-1 inh 35 | EBNA-1 inh conf inactive | ZTA counter trip inactive
CCN1CCCCC(NC(=O)c2ccccc2)C1=O (stereo not given)	none (no result: NCF1 inh, PG9 binder, aDG glyco act, ZTA DNA inh, EBNA-1 inh)
COCCn1cnnc1SCC(=O)Nc1cc(OC)c([N+](=O)[O-])cc1C	EBNA-1 inh active | EBNA-1 inh conf inactive | ZTA counter trip inactive
CCOC(=O)c1cnc(SCc2nc(N)nc(Nc3ccc(F)cc3)n2)nc1N	EBNA-1 inh 49 | EBNA-1 inh conf inactive | ZTA counter trip inactive
Cn1nccc1C(=O)N1CCCC(C(=O)c2cccc3ccccc23)C1 (stereo not given)	EBNA-1 inh 40 | EBNA-1 inh conf inactive | ZTA counter trip inactive
CC(=O)c1ccc(NC(=S)NC(=O)Cc2ccc(Cl)cc2)cc1	EBNA-1 inh 31 (no result: NCF1 inh) | EBNA-1 inh conf 43 | ZTA counter trip inactive
Cc1cccc(C(=O)OCC(=O)N2c3ccccc3CC2C)c1C (stereo not given)	none (no result: NCF1 inh, ZTA DNA inh, EBNA-1 inh)
O=C(Cc1ccccc1)NC1CCCCN(Cc2ccc(Cl)cc2)C1=O (stereo not given)	none (no result: NCF1 inh, PG9 binder, aDG glyco act, ZTA DNA inh, EBNA-1 inh)
COc1cc(OC)c(/C=C2\SC(=O)N(CC(=O)Nc3ccccc3F)C2=O)c(OC)c1	EBNA-1 inh 96 (no result: NCF1 inh) | EBNA-1 inh conf 67 | ZTA counter trip inactive
C=CCN1C(=O)[C@@H](CC(=O)NCc2ccccc2)[C@]2(C(=O)OCC)CCCCC/C=C/12	none (no result: NCF1 inh, PG9 binder, aDG glyco act, ZTA DNA inh, EBNA-1 inh)
Cc1ccc(-c2nn3c(-c4ccco4)nnc3c3ccccc23)cc1S(=O)(=O)NCC1CCCO1 (stereo not given)	EBNA-1 inh 86 | EBNA-1 inh conf inactive | ZTA counter trip inactive
CC(C)(C)c1ccc(S(=O)(=O)N2CCCC2C(=O)N2CCN(c3ccccc3)CC2)cc1 (stereo not given)	none (no result: NCF1 inh, PG9 binder, aDG glyco act, ZTA DNA inh, EBNA-1 inh)
Cc1cc(C)cc(C(=O)OCCN(C)C2CN(Cc3cn(Cc4ccc([N+](=O)[O-])cc4)nn3)S(=O)(=O)C2)c1 (stereo not given)	none (no result: NCF1 inh, PG9 binder, aDG glyco act, ZTA DNA inh, EBNA-1 inh)
Cc1cccc(NC(=O)/C(C#N)=C/c2cn(CC(=O)NCc3ccco3)c3ccccc23)c1C	EBNA-1 inh 35 | EBNA-1 inh conf 30 | ZTA counter trip inactive
CCCCCN1C=CC=C/C1=C\C=C(C#N)C#N	none
COc1cc(OC)cc(C(=O)Nc2cccc(C(C)=O)c2)c1	none
NC(=O)c1nsc(C(=O)N(c2ccccc2F)C(C(=O)NCc2ccccc2)c2ccc(O)cc2)c1N (stereo not given)	none (no result: NCF1 inh)
Cc1cccc(N2CCN(C3=NC(=O)/C(=C\c4cn[nH]c4-c4ccccc4)S3)CC2)c1	EBNA-1 inh 67 | EBNA-1 inh conf 29 | ZTA counter trip inactive
COc1ccc(Nc2nc(Cl)nc(NCc3ccco3)n2)c(OC)c1	EBNA-1 inh 29 | EBNA-1 inh conf inactive | ZTA counter trip inactive
CN(C)c1ccc(/C=C(\C#N)C(=O)NCc2ccco2)cc1	EBNA-1 inh 44 (no result: PG9 binder, aDG glyco act, Rev-erbA mod) | EBNA-1 inh conf 69 | ZTA counter trip inactive
CCOc1cc(NS(=O)(=O)c2ccc(NC(C)=O)cc2)c(OCC)cc1NC(=O)c1cccs1	EBNA-1 inh 41 | EBNA-1 inh conf 28 | ZTA counter trip inactive
CCOc1ccc(N=C2NC(=O)C(CC(=O)Nc3ccc(OC)cc3)S2)cc1 (stereo not given)	EBNA-1 inh 33 | EBNA-1 inh conf 29 | ZTA counter trip inactive
Cc1ccnc(SCC(=O)N2CCc3ccccc32)n1	EBNA-1 inh 32 (no result: NCF1 inh) | EBNA-1 inh conf inactive | ZTA counter trip inactive
CCOC(=O)[C@@]12CCC3=C1N(CCC3)C(=O)[C@H](CC(=O)N1CCSCC1)C2	none (no result: NCF1 inh, PG9 binder, aDG glyco act, ZTA DNA inh, EBNA-1 inh)
COc1ccc(NC(=S)Nc2cc(-c3ccccc3)[nH]n2)cc1Cl	EBNA-1 inh 36 | EBNA-1 inh conf inactive | ZTA counter trip inactive
Cc1ccc(S(=O)(=O)N2CCOCC2)cc1NC(=O)CSc1nc2ccccc2c(=O)n1Cc1ccccc1	EBNA-1 inh 33 | EBNA-1 inh conf inactive | ZTA counter trip inactive
COc1ccc(C)cc1NC(=O)CSc1nnc(-c2n[nH]c3c2CCC3)n1N	none (no result: NCF1 inh, PG9 binder, aDG glyco act, ZTA DNA inh, EBNA-1 inh)
COCCNC(=O)c1ccc(-n2c(SCc3cc(F)ccc3F)nc3ccccc3c2=O)cc1	EBNA-1 inh 40 | EBNA-1 inh conf inactive | ZTA counter trip inactive
COc1ccc(-c2cc(C(=O)OCC(=O)N3CCOCC3)c3ccccc3n2)cc1	none (no result: NCF1 inh, ZTA DNA inh, EBNA-1 inh)
CCNC(=O)CCC/C=C\C[C@@H]1[C@@H](/C=C/[C@@H](O)CCc2ccccc2)[C@H](O)C[C@@H]1O	none (no result: NCF1 inh, PG9 binder, aDG glyco act, ZTA DNA inh, EBNA-1 inh)
COc1ccc(NC(=S)NNC(=S)Nc2cccc(C(F)(F)F)c2)cc1	EBNA-1 inh 169 | EBNA-1 inh conf 83 | ZTA counter trip inactive
O=C(CSc1ncccn1)N1CCCc2ccccc21	none
COC(=O)c1cc(Nc2cc(C)c3ccc(O)cc3n2)cc(C(=O)OC)c1	EBNA-1 inh 39 | EBNA-1 inh conf 48 | ZTA counter trip inactive
C#CCN1CC(N(C)CCOC(=O)c2cccs2)CS1(=O)=O (stereo not given)	none (no result: NCF1 inh, PG9 binder, aDG glyco act, ZTA DNA inh, EBNA-1 inh)
COc1ccc(/C=C2\SC(=O)N(CC(=O)NNC(=O)c3ccccc3O)C2=O)cc1	EBNA-1 inh 54 | EBNA-1 inh conf inactive | ZTA counter trip inactive
Brc1ccc(-c2nc3ccccc3s2)s1	none
O=C(Nc1nc2ccccc2n1Cc1ccccc1)c1ccc(COc2ccccc2[N+](=O)[O-])o1	none
COc1ccc(-c2cc(-c3nnc(SCC(=O)Nc4nccs4)n3N)[nH]n2)cc1	none (no result: NCF1 inh, PG9 binder, aDG glyco act, ZTA DNA inh, EBNA-1 inh)
Cc1ccc(-c2csc(NC(=O)CSc3ncn(-c4ccccc4)n3)n2)cc1	EBNA-1 inh 41 | EBNA-1 inh conf inactive | ZTA counter trip inactive
CC(C)Cn1c(N)c(C(=O)CSc2ccc3c(c2)OCCO3)c(=O)n(C)c1=O	EBNA-1 inh 54 | EBNA-1 inh conf 47 | ZTA counter trip inactive
O=C(Cn1cnc2c(nnn2Cc2ccc(Cl)cc2)c1=O)OCc1ccccc1	EBNA-1 inh 30 | EBNA-1 inh conf inactive | ZTA counter trip inactive

Screening results: PubChem, several laboratories
